Some test systems named below: HCT-15 colon; HT29 colon; SNB-75 CNS; SNB-19 CNS; U251 CNS; PC-3 prostate; SK-MEL-5 melanoma; UACC-62 melanoma; SK-MEL-28 melanoma; LOX IMVI melanoma.
Assay in all cases: NCI-60 one-dose screen, 48 h (100 = growth as untreated, 0 = no growth, -100 = all killed)
What all share (conditions): 10 µM unless noted

About 83,000 compounds went through this panel and 20% of them were active in at least one assay; those are over-represented in the sample as a whole.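 Note: values are percent growth. 100 is the growth of untreated cells, values between 100 and 0 indicate rising inhibition; between -100 and 0 indicates cell death.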 A number with no mark means an inactive call. Activity calls are given as the source filed them. The calls were made as follows: active = growth percent below 10; inactive = the rest.

With `CCN(CCO)C(Cc1ccccc1)c1ccccc1` (centres undefined), the growth in the assay on HCT-15 colon is 94.3%; in the assay on HT29 colon it was 98.5%; with SNB-75 CNS it was 99.8%; with SNB-19 CNS, 119%; in the assay with U251 CNS, 115%; in the assay with PC-3 prostate, 94.9%. In addition, the growth in the assay on SK-MEL-5 melanoma was 104%; with UACC-62 melanoma, 107%; in the assay with SK-MEL-28 melanoma it was 101%.

`CC(=O)OC[C@]1(C)C=C2C(=O)[C@](C)(O)C3(CC3)C(C)=C2[C@H]1OC(=O)N(C)CCN(C)C(=O)OC(C)(C)C`: the growth in the assay with HCT-15 colon was 3.65% (active); in the assay on HT29 colon, 0.176% (active); in the assay on SNB-75 CNS, -15.1% (active); in the assay with SNB-19 CNS, 8.79% (active); in the assay on U251 CNS, 4.09% (active); in the assay with PC-3 prostate, -21.4% (active). The growth was -74.4% (active) with SK-MEL-5 melanoma, -52% (active) in the assay on UACC-62 melanoma and -4.04% (active) in the assay with SK-MEL-28 melanoma.

On to `CN(C)CC(C(=O)Cc1ccccc1)c1ccccc1` (centres undefined), for which the growth in the assay on HCT-15 colon is 37.2%; in the assay on HT29 colon, 30%; in the assay with SNB-75 CNS, 73.4%; with SNB-19 CNS, 100%; with U251 CNS, 110%; with PC-3 prostate it was 73.2%. Also, the growth is 97.2% in the assay on SK-MEL-5 melanoma, 112% in the assay with UACC-62 melanoma and 96.5% with SK-MEL-28 melanoma.

Consider `CNC(=O)Oc1cccc(C(F)(F)F)c1`, for which the growth in the assay with HCT-15 colon is 117%; with HT29 colon, 108%; with SNB-75 CNS, 113%; with SNB-19 CNS, 103%; in the assay on U251 CNS it was 114%; in the assay with PC-3 prostate it was 104%. Moreover, the growth was 105% with SK-MEL-5 melanoma, 97.7% with UACC-62 melanoma and 105% with SK-MEL-28 melanoma.

Take `COc1cc(C=Nc2cc(Cl)cc(Cl)c2)ccc1N(CCCl)CCCl`: the growth is 96.2% in the assay on HCT-15 colon; 81.5% with HT29 colon; 84.1% with SNB-75 CNS; 89.8% in the assay on SNB-19 CNS; 86.9% in the assay with U251 CNS; 63.1% with PC-3 prostate. Besides, the growth in the assay on SK-MEL-5 melanoma is 93.9%; in the assay with UACC-62 melanoma it was 82.9%; with SK-MEL-28 melanoma, 104%.

Turning to `COC(=O)[C@H](Cc1ccccc1)NNC(=O)c1csc([C@@H](C[C@H](C(C)C)N(C)C(=O)[C@@H](NC(=O)[C@H]2CCCCN2C)C2CC2)OC(C)=O)n1`, the growth with HCT-15 colon was 13.9%; with HT29 colon, 4.57% (active); in the assay on SNB-75 CNS, 49.2%; in the assay on SNB-19 CNS, 65.2%; with U251 CNS it was 4.68% (active); in the assay with PC-3 prostate, 13.9%. The growth was -42.3% (active) in the assay on SK-MEL-5 melanoma, 33.7% in the assay on UACC-62 melanoma, 13.6% in the assay on LOX IMVI melanoma and 48.3% in the assay on SK-MEL-28 melanoma.

As for `COc1cccc2c1c(C(=O)C(=O)Nc1ccn[nH]1)cn2Cc1ccc(F)cc1`, the growth is 106% with HCT-15 colon; 105% in the assay with HT29 colon; 90.1% with SNB-75 CNS; 107% in the assay with SNB-19 CNS; 103% in the assay on U251 CNS; 98.3% in the assay with PC-3 prostate. In addition, the growth in the assay with SK-MEL-5 melanoma is 106%; in the assay with UACC-62 melanoma, 92.1%; in the assay with LOX IMVI melanoma, 103%; in the assay on SK-MEL-28 melanoma, 110%.

As for `C[CH2][Sn]([Cl])([Cl])[CH2]C.Oc1ccccc1C=NCCN=Cc1ccccc1O`, the growth with HCT-15 colon is 104%; in the assay with HT29 colon, 108%; in the assay with SNB-75 CNS, 121%; in the assay with SNB-19 CNS it was 106%; in the assay with U251 CNS it was 93.5%; in the assay on PC-3 prostate, 89.8%. The growth in the assay on SK-MEL-5 melanoma was 99.5%; in the assay on UACC-62 melanoma it was 93.8%; in the assay with SK-MEL-28 melanoma, 124%.

In the case of `CC(=O)O[C@H](C[C@H](C(C)C)N(C)C(=O)[C@@H](NC(=O)[C@H]1CCCCN1C)C(C)C)c1nc(C(=O)N[C@@H](Cc2ccccc2)C[C@H](C)C(=O)O)c(C(C)C)s1`, the growth in the assay with HCT-15 colon is 8.7% (active); in the assay on HT29 colon, 2.43% (active); in the assay on SNB-75 CNS, 22.6%; in the assay on SNB-19 CNS, 27.6%; with U251 CNS, 15.4%; in the assay on PC-3 prostate, 29.9%. Also, the growth in the assay with SK-MEL-5 melanoma was -43.9% (active); in the assay with UACC-62 melanoma, 31.1%; in the assay on SK-MEL-28 melanoma, 60.9%.

In the case of `CSc1nc(Cl)cc(N2CC2)n1`, the growth in the assay on HCT-15 colon is 100%; in the assay on HT29 colon, 112%; in the assay on SNB-75 CNS, 110%; with SNB-19 CNS, 108%; with U251 CNS it was 110%; in the assay on PC-3 prostate it was 92.5%. Moreover, the figures for the growth with SK-MEL-5 melanoma, with UACC-62 melanoma and in the assay with SK-MEL-28 melanoma were 105%, 97.9% and 121%, respectively.

As for `OCCNC(Cc1ccccc1)c1ccc2c(c1)OCO2` (centres undefined), the growth was 100% with HCT-15 colon; 73% with HT29 colon; 108% in the assay with SNB-75 CNS; 106% with SNB-19 CNS; 92.9% with U251 CNS; 73.1% in the assay with PC-3 prostate. The growth is 101% in the assay with SK-MEL-5 melanoma, 92.4% with UACC-62 melanoma and 109% with SK-MEL-28 melanoma.

Regarding `CN1CCC(O)(c2ccc(F)cc2)C(C(=O)c2ccc(F)cc2)C1` (centres undefined), the growth was 107% with HCT-15 colon; 122% in the assay with HT29 colon; 113% with SNB-75 CNS; 95.1% with SNB-19 CNS; 107% in the assay on U251 CNS; 98.4% with PC-3 prostate. In addition, the values for the growth in the assay on SK-MEL-5 melanoma, in the assay with UACC-62 melanoma and in the assay on SK-MEL-28 melanoma were 102%, 100% and 121%, respectively.

With `C=C1C[C@](OC)([C@H](O)C(=O)N[C@@H](OC)[C@@H]2C[C@@H](O)C(C)(C)[C@@H](C[C@@H](COC)OC)O2)O[C@H](C)[C@@H]1C`, the growth is -51.3% (active) with HCT-15 colon; -68.7% (active) in the assay with HT29 colon; -100% (active) in the assay on SNB-75 CNS; -10.7% (active) in the assay with SNB-19 CNS; -61.9% (active) in the assay on U251 CNS; -25.5% (active) in the assay with PC-3 prostate. In addition, the growth in the assay on SK-MEL-5 melanoma is -100% (active); in the assay with UACC-62 melanoma, -92.5% (active); in the assay with SK-MEL-28 melanoma, -100% (active).

The values are drawn from PubChem BioAssay (NCI).
